The values below come from PubChem BioAssay (NCI).

Among the test systems are EKVX NSCLC; SN12C renal; UO-31 renal; TK-10 renal; ACHN renal; CAKI-1 renal; A498 renal; CCRF-CEM leukemia; MOLT-4 leukemia; SR leukemia; RPMI-8226 leukemia; OVCAR-8 ovarian; OVCAR-5 ovarian; OVCAR-4 ovarian; SK-OV-3 ovarian; IGROV1 ovarian; OVCAR-3 ovarian; NCI/ADR-RES ovarian.
Holding throughout (assay): NCI-60 one-dose screen, 48 h (100 = growth as untreated, 0 = no growth, -100 = all killed)
Conditions in all cases: 10 µM unless noted

About 83,000 compounds went through this panel and 20% of them were active in at least one assay; those are over-represented in the sample as a whole.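 Growth was measured after 48 h exposure to one concentration of compound in 96-well plates. Values under 10 count as active.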 A number with no mark means an inactive call. The source made the active and inactive calls.

Regarding `CN1CC[C@@H](c2c(O)cc(O)c3c(=O)cc(-c4ccccc4Cl)oc23)[C@@H]1CO`, the growth is 0.493% (active) in the experiment with EKVX NSCLC; 12.4% with SN12C renal; -5.4% (active) in the experiment with UO-31 renal; 5.71% (active) in the experiment with TK-10 renal; 4.44% (active) in the experiment on ACHN renal; 5.86% (active) with CAKI-1 renal. Also, the growth in the experiment with A498 renal was -60.4% (active); in the experiment with CCRF-CEM leukemia it was 13.4%; in the experiment on MOLT-4 leukemia, 1.59% (active); in the experiment with SR leukemia, 1.89% (active); with RPMI-8226 leukemia, 3.13% (active); in the experiment on OVCAR-8 ovarian, 6.68% (active). Besides, the growth in the experiment on OVCAR-5 ovarian was 7.25% (active); with OVCAR-4 ovarian it was -2.68% (active); in the experiment on SK-OV-3 ovarian it was 5.82% (active); in the experiment on IGROV1 ovarian it was 6.42% (active); in the experiment with OVCAR-3 ovarian, 14%; with NCI/ADR-RES ovarian it was -3.1% (active).
On to `CN(C)C1CCN(C(=O)c2ccc(NC(=O)Nc3ccc(-c4nc(N5CCOCC5)nc(N5CCOCC5)n4)cc3)cc2)CC1`, for which the growth in the experiment with EKVX NSCLC is 40.3% [2.5 µM]; in the experiment with SN12C renal it was 3.23% [2.5 µM] (active); in the experiment with UO-31 renal, 32.2% [2.5 µM]; with TK-10 renal, -9.03% [2.5 µM] (active); in the experiment with ACHN renal, 55.6% [2.5 µM]; with CAKI-1 renal, 10.2% [2.5 µM]. Besides, the growth is -54.1% [2.5 µM] (active) in the experiment with A498 renal; 9.68% [2.5 µM] (active) with CCRF-CEM leukemia; -7.96% [2.5 µM] (active) in the experiment on MOLT-4 leukemia; 3.59% [2.5 µM] (active) in the experiment on SR leukemia; -2.37% [2.5 µM] (active) in the experiment on RPMI-8226 leukemia; -20.9% [2.5 µM] (active) with OVCAR-8 ovarian. Further, the growth is -2.63% [2.5 µM] (active) with OVCAR-5 ovarian; -29.9% [2.5 µM] (active) in the experiment with OVCAR-4 ovarian; -51.9% [2.5 µM] (active) in the experiment on SK-OV-3 ovarian; -54.8% [2.5 µM] (active) with IGROV1 ovarian; 2.07% [2.5 µM] (active) with OVCAR-3 ovarian; 95.6% [2.5 µM] in the experiment with NCI/ADR-RES ovarian.
For `C[C@@H](NC(=O)c1ncnc(N)c1Cl)c1ncc(C(=O)Nc2cc(C(F)(F)F)c(Cl)cn2)s1`, the growth in the experiment with EKVX NSCLC was 101%; in the experiment with SN12C renal, 82.6%; in the experiment with UO-31 renal, 52.8%; in the experiment on TK-10 renal, 77.4%; in the experiment on ACHN renal it was 74.5%; with CAKI-1 renal it was 74.2%. For the same compound, the growth with A498 renal was 59.6%; with CCRF-CEM leukemia it was 78.5%; in the experiment on MOLT-4 leukemia, 70.8%; in the experiment with SR leukemia, 57.5%; in the experiment on RPMI-8226 leukemia, 71.9%; in the experiment with OVCAR-8 ovarian, 64.5%. Also, the growth was 31.3% in the experiment with OVCAR-5 ovarian; 98.5% in the experiment on OVCAR-4 ovarian; 93.6% in the experiment with SK-OV-3 ovarian; 63.5% in the experiment on IGROV1 ovarian; 95% with OVCAR-3 ovarian; 79.8% with NCI/ADR-RES ovarian.
For the compound `C[C@@H](Oc1cc(-c2cnn(C3CCNCC3)c2)cnc1N)c1c(Cl)ccc(F)c1Cl`, the growth with EKVX NSCLC is 0.0738% (active); with SN12C renal it was -41% (active); with UO-31 renal, -73.4% (active); in the experiment with TK-10 renal it was -36.2% (active); in the experiment with ACHN renal, -45.9% (active); with CAKI-1 renal it was -64.1% (active). In addition, the growth with A498 renal is -68.3% (active); in the experiment with CCRF-CEM leukemia, -19.5% (active); with MOLT-4 leukemia it was -34.5% (active); with SR leukemia it was -35.7% (active); in the experiment on RPMI-8226 leukemia it was -43.3% (active); in the experiment on OVCAR-8 ovarian, -27.5% (active). Moreover, the growth was -28.7% (active) with OVCAR-5 ovarian; -23.9% (active) in the experiment on OVCAR-4 ovarian; -39.4% (active) in the experiment on SK-OV-3 ovarian; -24.5% (active) in the experiment with IGROV1 ovarian; 6.67% (active) in the experiment with OVCAR-3 ovarian; 2.26% (active) in the experiment with NCI/ADR-RES ovarian.
On to `Cc1ccc(-n2nc(C(C)(C)C)cc2NC(=O)NCc2cc(F)ccc2Oc2ccc3c(cnn3CCO)c2)cc1`, for which the growth was 39.7% in the experiment on EKVX NSCLC; 19.5% in the experiment with SN12C renal; -6.07% (active) with UO-31 renal; 4.78% (active) in the experiment with TK-10 renal; 11.7% in the experiment on ACHN renal; 20.2% in the experiment with CAKI-1 renal. Moreover, the growth in the experiment on A498 renal is -10.8% (active); in the experiment with CCRF-CEM leukemia it was 20%; in the experiment with MOLT-4 leukemia it was 3.32% (active); in the experiment with SR leukemia it was 7.67% (active); with RPMI-8226 leukemia it was 18.1%; with OVCAR-8 ovarian, 23.6%. Moreover, the growth in the experiment with OVCAR-5 ovarian is 25.7%; in the experiment on OVCAR-4 ovarian, 27.5%; in the experiment with SK-OV-3 ovarian it was 18.2%; in the experiment on IGROV1 ovarian it was 8.97% (active); in the experiment with OVCAR-3 ovarian it was 54.3%; in the experiment with NCI/ADR-RES ovarian it was 21.3%.
`CCc1nc(C(N)=O)c(Nc2ccc(N3CCC(N4CCN(C)CC4)CC3)c(OC)c2)nc1NC1CCOCC1`: the growth with EKVX NSCLC is 46.6%; in the experiment with SN12C renal it was 29.2%; in the experiment on UO-31 renal, 4.67% (active); in the experiment on TK-10 renal, 25.4%; in the experiment on ACHN renal, 29%; in the experiment with CAKI-1 renal, 20.2%. In addition, the growth in the experiment with A498 renal is -92.6% (active); with CCRF-CEM leukemia it was 6.04% (active); in the experiment with MOLT-4 leukemia, 17.2%; in the experiment on SR leukemia, 1.01% (active); in the experiment with RPMI-8226 leukemia, 28.3%; in the experiment on OVCAR-8 ovarian it was 39.6%. Also, the growth in the experiment with OVCAR-5 ovarian is 26.5%; in the experiment on OVCAR-4 ovarian, 81.2%; in the experiment on SK-OV-3 ovarian, 4.92% (active); in the experiment with IGROV1 ovarian, 4.12% (active); in the experiment with OVCAR-3 ovarian, 53.4%; in the experiment on NCI/ADR-RES ovarian it was 32%.
In the case of `C=CCn1c(=O)c2cnc(Nc3ccc(N4CCN(C)CC4)cc3)nc2n1-c1cccc(C(C)(C)O)n1`, the growth in the experiment on EKVX NSCLC was 22.5%; in the experiment with SN12C renal, 28.4%; in the experiment with UO-31 renal, 10.5%; with TK-10 renal, 13.8%; with ACHN renal, 25.4%; with CAKI-1 renal it was 23.3%. For the same compound, the growth in the experiment on A498 renal was -26% (active); in the experiment with CCRF-CEM leukemia, 8% (active); in the experiment on MOLT-4 leukemia, 3.84% (active); with SR leukemia, 4.58% (active); in the experiment on RPMI-8226 leukemia, 10.1%; with OVCAR-8 ovarian, 8.75% (active). Also, the growth is 25.1% in the experiment with OVCAR-5 ovarian; 20.2% in the experiment with OVCAR-4 ovarian; -1.76% (active) with SK-OV-3 ovarian; 3.06% (active) in the experiment with IGROV1 ovarian; -8.58% (active) in the experiment on OVCAR-3 ovarian; 25.1% in the experiment on NCI/ADR-RES ovarian.
